Reference: paper PMC5540273 (PLoS ONE, 2017)

Tested on: ABL2
Conditions: concentration: 1 μM, replicates: in singlicate; n = 1
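Further: KINOMEscan kinase panel screen.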

With `CSc1ccc(NC2=C(c3ccc(Cl)cc3)C(=O)NC2=O)cc1` [SB-317658] as the compound, how does the “%Inh” value read?
The value was 0%.

`O=C(Nc1n[nH]c2nc(-c3ccccc3)ccc12)C1CC1` [SB-708999] was tested. Which “%Inh” value did it give?
Its value is 16%.

`COc1cc(Nc2ccnc3cc(-c4ccncc4)ccc23)cc(OC)c1OC.Cl` [GW494610] was tested. Which “%Inh” value did it give?
Its value is 93%.

With `Cc1ccc(O)cc1Nc1ccnc2ccc(C(C)(C)C)cc12` [GW856805] as the compound, how does the “%Inh” value read?
Its value is 90.2%.

For `Cc1ccc(NC(=O)c2ccnc(N3CCCCC3)c2)cc1-c1ccc(C(=O)NCC2CC2)cc1` [GW775610], which “%Inh” value is on record?
The value was 54%.

Which “%Inh” value does the source give for `Cc1cc(-c2ccnc(Nc3cccc(C#N)c3)n2)cc(C)c1O` [GSK1440913] here?
Its value is 37%.

Which “%Inh” value does the source give for `Cl.Cl.NCC(NC(=O)c1cc(-c2cccnc2)c(-c2ccnc3[nH]ccc23)s1)c1ccccc1` (centres unmarked) [GSK1323434] here?
The value was 30%.

For `COc1ccc(C2=C(Nc3cccc(O)c3)C(=O)NC2=O)cc1` [SB-390766], which “%Inh” value is on record?
Its value is 13%.

How did the “%Inh” value turn out when `COC(=O)Nc1nc2ccc(Oc3ccc(NC(=O)Nc4cc(C(F)(F)F)ccc4F)cc3)cc2[nH]1.Cl` [GW654607] was run?
Its value is 94%.

With `O=C(Nc1n[nH]c2nc(-c3cccc(O)c3)ccc12)C1CC1` [SB-711805] as the compound, how does the “%Inh” value read?
The value was 27%.

How did the “%Inh” value turn out when `N#Cc1cnc2cc(-c3cnc(CNCCN4CCOCC4)s3)ccc2c1Nc1ccc(Oc2ccccc2)cc1` [GW664114] was run?
Its value is 58%.

How did the “%Inh” value turn out when `CN(C)CCNS(=O)(=O)c1ccc(-c2ccnc3[nH]ccc23)cc1` [GSK977620] was run?
Its value is 8%.

How did the “%Inh” value turn out when `CN(C)c1ncnc2nc[nH]c12` [SKF-31736] was run?
Its value is 0%.

With `COc1ccc(NC(=O)c2ccoc2)cc1-c1ccc(C(=O)NCC2CC2)cc1` [GW810437] as the compound, how does the “%Inh” value read?
The value was 5%.

Which “%Inh” value does the source give for `O=C(Nc1c(F)cccc1F)c1cc(C(=O)c2ccccc2F)c[nH]1` [GSK1326180] here?
The value was 0%.

How did the “%Inh” value turn out when `Cn1cc(-c2cnc(N)c3c(-c4ccc5c(c4)CCN5C(=O)Cc4ccccc4)csc23)cn1` [GSK2593074] was run?
Its value is 81%.

With `O=C(O)C(F)(F)F.O=c1[nH]ccc2nc(N[C@@H]3CCNC3)nc(Nc3cc(Cl)cc(Cl)c3)c12` [GSK2188764] as the compound, how does the “%Inh” value read?
The value was 0%.

For `CN(c1ccc(NC(=O)Nc2cccc(Cl)c2)cc1)c1ccnc(N)n1.Cl` [GW830707], which “%Inh” value is on record?
Its value is 3%.

For `Cn1cc(-c2ccc3c(c2)CCN3C(=O)Cc2cc(F)cc(F)c2F)c2c(N)ncnc21` [GSK2634140], which “%Inh” value is on record?
Its value is 57%.

Which “%Inh” value does the source give for `CC(C)(C)c1ccc(C(=O)Nc2cn3cc(-n4ccnc4)ccc3n2)cc1` here?
Its value is 22%.

`CC(C)c1nc(-c2cccc(NS(=O)(=O)c3c(F)cccc3F)c2)c(-c2ccnc(Nc3ccc(N4CCOCC4)nc3)n2)s1.Cl` [GSK1723980] was tested. Which “%Inh” value did it give?
Its value is 99.4%.

For `O=C1NC(=O)C(c2ccccc2Cl)=C1Nc1cccc(Cl)c1` [SB-342409], which “%Inh” value is on record?
Its value is 16%.

Which “%Inh” value does the source give for `CCn1c(-c2nonc2N)nc2c(-c3ccccc3)ncc(OCCCN)c21.O=C(O)C(F)(F)F.O=C(O)C(F)(F)F` [GSK260205] here?
The value was 16%.

`COc1ccc(C)c(Nc2ccnc(Nc3ccc(-c4cnc[nH]4)cc3)n2)c1.Cl` [GW784041] was tested. Which “%Inh” value did it give?
The value was 92.8%.

For `CN(c1ccc(F)c(NC(=O)c2cccc(OC(C)(C)C#N)c2Cl)c1)c1ccc2nc(NC(=O)C3CC3)sc2n1`, which “%Inh” value is on record?
Its value is 89%.

Tested on: ACVR1B
Conditions: concentration: 1 μM, replicates: in singlicate; n = 1

Which “%Inh” value does the source give for `COc1cccc(NC(=O)NCCNc2ccnc(Nc3ccc(F)cc3)n2)c1` [GSK1379879] here?
Its value is 0%.

For `CS(=O)(=O)c1cccc(CNc2nc(Nc3ccc4c(c3)CCC(=O)N4)ncc2C(F)(F)F)c1`, which “%Inh” value is on record?
The value was 0%.

How did the “%Inh” value turn out when `c1ccc(Oc2ccc(Nc3ccnc4cc(-c5ccc(CN6CCCCC6)o5)ccc34)cc2)nc1` [GW567143] was run?
The value was 0%.

How did the “%Inh” value turn out when `COC(=O)Nc1nc2cc(Oc3ccc(NC(=O)Nc4cccc(SC)c4)cc3)ccc2[nH]1.Cl` [GW697999] was run?
Its value is 0%.

With `Nc1ncc(-c2ccc3nccc(-c4ccncc4)c3c2)cc1S(=O)(=O)N1CCCCC1` [GSK1693850] as the compound, how does the “%Inh” value read?
The value was 0%.

`Cc1ccc(-c2ccc3occ(-c4ccc(S(C)=O)cc4)c3c2)nn1` (centres unmarked) was tested. Which “%Inh” value did it give?
Its value is 7%.

`CC(C)NCC(Cc1ccccc1)NC(=O)c1cc(Br)c(-c2ccnc3[nH]ccc23)s1.Cl.Cl` (centres unmarked) [GSK1383281] was tested. Which “%Inh” value did it give?
Its value is 0%.

With `Cc1ccc(Nc2ccnc(Nc3ccc(C)c(F)c3)n2)cc1O.Cl` [GW582868] as the compound, how does the “%Inh” value read?
The value was 0%.

With `Nc1cccc(-c2ccc3c(N)n[nH]c3c2)c1` [GSK2193613] as the compound, how does the “%Inh” value read?
The value was 0%.

`CN1CCN(Cc2ccc(NC(=O)Nc3ccc(N(C)c4ccnc(Nc5ccc(CS(C)(=O)=O)cc5)n4)cc3)cc2)CC1.Cl` [GW827654] was tested. Which “%Inh” value did it give?
Its value is 0%.

With `Cc1ccc(NC(=O)c2ccc(Cl)c(Cl)c2)cc1-c1ccc(C(=O)Nc2ccncc2)cc1` [GSK1398460] as the compound, how does the “%Inh” value read?
The value was 0%.

How did the “%Inh” value turn out when `CN(c1ccc(NC(=O)N2CCN(CCCN3CCOCC3)CC2)cc1)c1ccnc(Nc2ccc(CS(C)(=O)=O)cc2)n1.Cl` [GW830899] was run?
Its value is 0%.

For `CSc1ccc(NC2=C(c3ccc(Cl)cc3)C(=O)NC2=O)cc1` [SB-317658], which “%Inh” value is on record?
The value was 13%.

For `O=C(Nc1n[nH]c2nc(-c3ccccc3)ccc12)C1CC1` [SB-708999], which “%Inh” value is on record?
The value was 22%.

For `COc1cc(Nc2ccnc3cc(-c4ccncc4)ccc23)cc(OC)c1OC.Cl` [GW494610], which “%Inh” value is on record?
The value was 86%.

How did the “%Inh” value turn out when `Cc1ccc(O)cc1Nc1ccnc2ccc(C(C)(C)C)cc12` [GW856805] was run?
The value was 24%.

With `Cc1ccc(NC(=O)c2ccnc(N3CCCCC3)c2)cc1-c1ccc(C(=O)NCC2CC2)cc1` [GW775610] as the compound, how does the “%Inh” value read?
The value was 0%.

`Cc1cc(-c2ccnc(Nc3cccc(C#N)c3)n2)cc(C)c1O` [GSK1440913] was tested. Which “%Inh” value did it give?
Its value is 0%.

`Cl.Cl.NCC(NC(=O)c1cc(-c2cccnc2)c(-c2ccnc3[nH]ccc23)s1)c1ccccc1` (centres unmarked) [GSK1323434] was tested. Which “%Inh” value did it give?
The value was 0%.

Which “%Inh” value does the source give for `COc1ccc(C2=C(Nc3cccc(O)c3)C(=O)NC2=O)cc1` [SB-390766] here?
Its value is 0%.

How did the “%Inh” value turn out when `COC(=O)Nc1nc2ccc(Oc3ccc(NC(=O)Nc4cc(C(F)(F)F)ccc4F)cc3)cc2[nH]1.Cl` [GW654607] was run?
Its value is 0%.

For `O=C(Nc1n[nH]c2nc(-c3cccc(O)c3)ccc12)C1CC1` [SB-711805], which “%Inh” value is on record?
The value was 13%.

For `N#Cc1cnc2cc(-c3cnc(CNCCN4CCOCC4)s3)ccc2c1Nc1ccc(Oc2ccccc2)cc1` [GW664114], which “%Inh” value is on record?
Its value is 0%.

`CN(C)CCNS(=O)(=O)c1ccc(-c2ccnc3[nH]ccc23)cc1` [GSK977620] was tested. Which “%Inh” value did it give?
The value was 6%.

`CN(C)c1ncnc2nc[nH]c12` [SKF-31736] was tested. Which “%Inh” value did it give?
Its value is 0%.

For `COc1ccc(NC(=O)c2ccoc2)cc1-c1ccc(C(=O)NCC2CC2)cc1` [GW810437], which “%Inh” value is on record?
Its value is 4%.

`O=C(Nc1c(F)cccc1F)c1cc(C(=O)c2ccccc2F)c[nH]1` [GSK1326180] was tested. Which “%Inh” value did it give?
Its value is 20%.

`Cn1cc(-c2cnc(N)c3c(-c4ccc5c(c4)CCN5C(=O)Cc4ccccc4)csc23)cn1` [GSK2593074] was tested. Which “%Inh” value did it give?
The value was 9%.

With `O=C(O)C(F)(F)F.O=c1[nH]ccc2nc(N[C@@H]3CCNC3)nc(Nc3cc(Cl)cc(Cl)c3)c12` [GSK2188764] as the compound, how does the “%Inh” value read?
Its value is 0%.

`CN(c1ccc(NC(=O)Nc2cccc(Cl)c2)cc1)c1ccnc(N)n1.Cl` [GW830707] was tested. Which “%Inh” value did it give?
The value was 4%.

With `Cn1cc(-c2ccc3c(c2)CCN3C(=O)Cc2cc(F)cc(F)c2F)c2c(N)ncnc21` [GSK2634140] as the compound, how does the “%Inh” value read?
Its value is 15%.

How did the “%Inh” value turn out when `CC(C)(C)c1ccc(C(=O)Nc2cn3cc(-n4ccnc4)ccc3n2)cc1` was run?
Its value is 7%.

With `CC(C)c1nc(-c2cccc(NS(=O)(=O)c3c(F)cccc3F)c2)c(-c2ccnc(Nc3ccc(N4CCOCC4)nc3)n2)s1.Cl` [GSK1723980] as the compound, how does the “%Inh” value read?
Its value is 89%.

How did the “%Inh” value turn out when `O=C1NC(=O)C(c2ccccc2Cl)=C1Nc1cccc(Cl)c1` [SB-342409] was run?
The value was 0%.

`CCn1c(-c2nonc2N)nc2c(-c3ccccc3)ncc(OCCCN)c21.O=C(O)C(F)(F)F.O=C(O)C(F)(F)F` [GSK260205] was tested. Which “%Inh” value did it give?
The value was 61%.

`COc1ccc(C)c(Nc2ccnc(Nc3ccc(-c4cnc[nH]4)cc3)n2)c1.Cl` [GW784041] was tested. Which “%Inh” value did it give?
Its value is 74%.

Which “%Inh” value does the source give for `CN(c1ccc(F)c(NC(=O)c2cccc(OC(C)(C)C#N)c2Cl)c1)c1ccc2nc(NC(=O)C3CC3)sc2n1` here?
The value was 0%.
